Bioassay records as filed in PubChem.
ADAM10 inh = human ADAM10 inhibitors, primary screen, biochemical, QFRET, HTS; Disintegrin and metalloproteinase domain-containing protein 10 (Homo sapiens), O14672; 0.62% of 370,000 active; recombinant ADAM10, EDANS/DABCYL FRET peptide cleavage, 3 h; inhibition, % at 7 µM;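 active = inhibition above a per-campaign cutoff equal to the mean of compounds falling between control-based bounds plus 3 SD, cut at about 20% in these data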
FAS-TE inh = FAS thioesterase domain inhibitors, primary screen, biochemical, fluorescence intensity, uHTS. Fatty acid synthase (Homo sapiens), P49327. inhibition, % at 15 µM. 0.67% of 360,000 active. recombinant FAS-TE, OMFH fluorogenic substrate, fluorescence endpoint;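 active = compounds whose normalised, plate-corrected inhibition of enzyme fluorescence in the single-dose primary screen is 50% or more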
ADAM17 inh = ADAM17 inhibitors, primary screen, biochemical, QFRET. Disintegrin and metalloproteinase domain-containing protein 17 (Homo sapiens), P78536. recombinant ADAM17, EDANS/DABCYL FRET peptide cleavage. inhibition, % at 6.95 µM. 0.83% of 370,000 active. AID 720648, 2013;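 active = inhibition above the mean of compounds lying between control limits plus 3 SD, set per campaign, cut at about 8.5% in these data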
aDG glyco act = activators of alpha-DG glycosylation, primary screen, uHTS, Pro5-aDG cells, AlphaScreen | alpha-DG glycosylation AlphaScreen (IIH6); 0% Pro5, 100% B10-LARGE cell signal | activation, % at 10 µM | 0.22% of 360,000 active | AID 624168, 2012;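 active = activation of at least 8% versus controls, or a plate z-score of at least 8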;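 also: Pro5 are CHO cells carrying HIG-tagged alpha-DG that lacks glycosylation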
NR3A LBD binder = binders of NR3A ligand-binding domain, primary screen, biophysical, differential scanning fluorimetry, uHTS. Glutamate receptor ionotropic, NMDA 3A (GRIN3A) ligand-binding domain. NR3A LBD differential scanning fluorimetry, Tm shift; 0% = protein alone, 100% = glycine-bound protein. Tm shift relative to glycine control, % at 25 µM. 2.5% of 340,000 active. AID 1259313, 2017;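 active = melting temperature shift of at least 10% of the positive control shift, at one fixed dose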
Hits are given with their value; 0 = inactive; - = no result given. Rows were chosen to be rich in hits. Some 4% of all compounds tested hit in one or more screens of this group.

SMILES	ADAM10 inh	FAS-TE inh	ADAM17 inh	aDG glyco act	NR3A LBD binder
O=C(NCCCN1CCCC1)C1CCN(C(=O)c2cc3sccc3n2Cc2ccc(F)cc2)CC1	0	0	0	0	11
COc1cc(/C=C2\C(=O)ON=C2c2ccc(Cl)cc2)ccc1O	0	-	0	-	0
CCOc1ccc2nc(SCC(=O)c3ccc(C)s3)sc2c1	0	0	0	0	0
Cc1ccc(-n2c(C)cc(C3=NNC(=NC4CC4)SC3)c2C)cc1C	0	0	9.5	0	0
C[C@H]1CN=C2N(CCNC(=O)CCC3CCCCC3)[C@H](Cc3ccc(O)cc3)CN21	0	0	0	0	0
Nc1cc2c(cc1Br)[nH]c(=O)c1ccccc12	0	0	0	0	0
CC(C)c1nc2sc3c(=S)nc[nH]c3c2c2c1CCC2	0	0	0	0	38
COc1ccc(N=c2oc3cc(O)ccc3cc2C(=O)Nc2ccccn2)cc1OC	0	0	0	0	15
O=C(N/N=C/c1c[nH]c2ccccc12)c1ccccc1	0	0	0	0	18.1
O=S(=O)(c1ccccc1)N1CCC(O)(CSc2ccc(Cl)cc2)CC1	0	0	0	0	0
O=C(CSc1ncnc2nc[nH]c12)N1CCOCC1	0	0	0	0	10.5
O=C(CCSc1ccccc1)NCC1CCCO1 (configuration not stated)	0	0	0	0	17.4
Cn1c(CCCOc2ccc(Cl)cc2Cl)nnc1SCC(=O)Nc1ccc(F)c(Cl)c1	0	0	0	0	23.8
Cc1cc(N2CCN(C(c3ccccc3)c3ccccc3)CC2)n2ncnc2n1	0	54	0	0	0
Cc1cccc(NC(=O)c2ccc([N+](=O)[O-])s2)n1	0	0	0	7.2	0
C/C(=N\Nc1nc(C)cc(-c2ccccc2)n1)c1ccc(O)cc1	0	0	0	0	0
O=C(/C=C/c1ccc2c(c1)OCO2)NCCSCc1cccc(Cl)c1	0	0	0	0	26
CCn1cc(S(=O)(=O)NCc2ccccc2Br)cn1	0	0	0	0	0
CCOC(=O)c1ccc(NC(=S)Nc2ccc(Br)cc2N)cc1	0	0	0	0	22.6
COc1ccc(NS(=O)(=O)c2cc([N+](=O)[O-])ccc2NN=Cc2ccccc2OCC(=O)O)cc1	0	0	0	0	40
COC(=O)[C@@]12CCCCC=C1N(CCc1ccc(Cl)cc1)C(=O)[C@H]2CC(=O)NCC1CCCCC1	0	-	0	-	-
CCCOc1ccc(CSc2ncn[nH]2)cc1	0	0	0	0	0
CC(Nc1nc(-c2ccccc2O)nc2ccccc12)c1ccccc1 (configuration not stated)	0	0	0	0	22.0
CCC1CCc2sc(C(=O)NNC(=S)NCC3CCCO3)cc2C1 (configuration not stated)	0	0	0	0	0
O=CN1CCN(C(=O)C(=O)c2cn(CC(=O)N3CCCCC3)c3ccccc23)CC1	0	0	0	0	0
SMILES	ADAM10 inh	FAS-TE inh	ADAM17 inh	aDG glyco act	NR3A LBD binder
COc1ccc(C2c3c(-c4ccccc4O)n[nH]c3C(=O)N2Cc2ccco2)cc1OC (configuration not stated)	0	0	0	0	0
O=C1C=CC(=Nc2ccc3c(c2)Cc2cc(F)ccc2-3)O1	0	0	0	0	22.9
Nc1nonc1-n1nnc(C(=O)N/N=C/c2ccoc2)c1CSc1ccccc1	-	0	-	0	16.1
COc1ccc(-n2c(SCC(=O)N(C)C3CCS(=O)(=O)C3)nc3ccc(O)cc3c2=O)cc1OC (configuration not stated)	0	0	0	0	13.6
CSc1cccc(NC(=O)CCCOc2ccc(Cl)cc2Cl)c1	0	0	0	0	20.1
O=C(COc1ccc2c(-c3ccccc3)cc(=O)oc2c1)NC(Cc1c[nH]c2ccccc12)C(=O)O (configuration not stated)	0	0	0	0	0
O=S(=O)(c1ccc(F)cc1)N1CCn2c(nc3ccccc32)C1	0	0	0	0	14.1
CCN(c1ccccc1)S(=O)(=O)c1cccc(C(=O)NCC2(N(C)C)CCCCC2)c1	0	0	0	0	25
O=C(O)c1nccnc1C(=O)Nc1ccccc1N1CCOCC1	0	0	0	0	0
Cc1cccc([C@@H]2[C@@H]3C(=O)N(Cc4ccccc4)C(=O)[C@@H]3[C@]3(C)C(=O)N(c4ccc(C(F)(F)F)cc4)C(=O)N23)c1	-	81.3	-	0	12.7
Cc1cc(O)c(NC(=S)NC(=O)c2ccc(-c3ccc(Cl)cc3)o2)cc1C	0	0	0	0	30
O=S(=O)(NCc1cccs1)c1cccc(S(=O)(=O)N2CCCCC2)c1	0	0	0	0	0
COCCN(C(=O)C1CCC1)c1c(N)n(CC(C)C)c(=O)[nH]c1=O	0	0	0	0	0
O=C(O)c1ccc(-c2ccc(-c3ccccc3)cc2)s1	-	0	-	0	-
COc1ccc(NC(C)=O)cc1S(=O)(=O)N1CCN(Cc2cccs2)CC1	0	0	0	0	0
CC(C)n1c(O)c(/C=C2\C=NN=C2c2ccccc2)sc1=S	0	0	0	0	11
O=C(/C=C/c1ccco1)NC(=S)Nc1nc(-c2ccc3ccccc3c2)cs1	0	0	0	0	33
COc1c2ccoc2nc2c(OC)c(OCC(O)C(C)(C)O)ccc12 (configuration not stated)	0	0	0	0	0
O=C(Nc1ccccc1)c1ccc(N2CCN(c3ccccc3)CC2)c(S(=O)(=O)N2CCOCC2)c1	0	56	0	0	0
CC(=O)c1ccc(NCC(=O)N2CCN(c3ccccc3)CC2)cc1	0	0	0	0	0
Fc1cccc(NC(=S)NCCc2ccccc2)c1	0	0	0	0	27.6
Brc1ccc(Nc2nc(-c3cccnc3)cs2)cc1	0	0	0	0	21.4
C=CCNC(C(=O)Nc1cccc(OC)c1)c1ccccc1 (configuration not stated)	0	0	0	0	15
CS(=O)(=O)c1ccc(Cl)c(NC(=O)COC(=O)Cc2c[nH]c3ccccc23)c1	0	0	0	0	0
